Source: PubChem
SSB-PriA inh = inhibitors of Klebsiella pneumoniae PriA binding to SSB C-terminal tail, primary screen, biochemical, AlphaScreen; PriA–SSB C-terminal tail interaction (Klebsiella pneumoniae); AlphaScreen SSBct-PriA binding, biotinylated peptide; inhibition, % at 33 µM; 430,000 tested, 0.6% active; in the data active = inhibition mostly above about 37%, no sharp cut-off; inactive = mostly below about 20%;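 also: plate controls were negative control peptide for no effect and reference peptide for full effect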
PrPC surface inh = inhibitors of human cell surface prion protein PrPC, primary screen, cell-based, TR-FRET; Major prion protein (Homo sapiens), P04156; TR-FRET read-out; inhibition, % at 13.8 µM; 370,000 tested, 0.43% active; AID 720596, 2013; in the data active = inhibition above about 24%; also: 0% = median of the test wells and 100% = reference compound wells
3CLpro inhibitor = SARS-CoV 3CLpro protease inhibitors, primary screen, biochemical, quenched FRET; Replicase polyprotein 1ab (Severe acute respiratory syndrome coronavirus), P0C6X7; recombinant SARS-CoV 3CLpro, quenched FRET peptide cleavage; inhibition, % at 6 µM; 290,000 tested, 0.14% active; AID 1706, 2009; in the data active = inhibition above about 12%
Vc quorum ag = inducers of Vibrio cholerae quorum light production without autoinducers, primary screen, BH1578 luxS cqsA deficient, single point; V. cholerae BH1578 lux reporter, luminescence, 6 h; activation, % at 18.7 µM; 350,000 tested, 0.16% active; AID 588436, 2011; in the data active = activation mostly above about 9.7%, no sharp cut-off
PrP UTR inh = inhibition of PrP 5' UTR reporter expression. 340,000 tested, 0.35% active. cell-based PrP 5' UTR mRNA reporter, plate reader. inhibition, % (no concentration beside the values). AID 488862, 2010; in the data active = inhibition above about 52%; also: 0 = median of the neutral control wells
PfHsp40 yeast = rescue of yeast from PfHsp40 toxicity, primary screen, S. cerevisiae, ATP luminescence | S. cerevisiae expressing PfHsp40, growth rescue | growth rescue, % at 12.5 µM | 340,000 tested, 0.68% active; in the data active = growth rescue above about 28%, passing the limit was not always enough;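 also: yeast W303a lacking pdr1 and pdr3 grown in galactose medium; growth measured after three days at 30 °C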
Numbers without * were called inactive; i = inactive; u = inconclusive; x = no result given; + = active, no number; ! = repeats disagree. Compounds with a hit are over-represented: about 1.6% of the library has one in this group of screens.

SMILES | SSB-PriA inh | PrPC surface inh | 3CLpro inhibitor | Vc quorum ag | PrP UTR inh | PfHsp40 yeast
O=C(c1ccc([N+](=O)[O-])o1)N1CCc2ccccc21 | 9 | -25 | -3 | 2 | 1 | 3
O=[N+]([O-])c1ccc(C2=NN(CCO)C(=Nc3ccc(OC(F)(F)F)cc3)SC2)cc1 | -7 | -3 | 4 | i | -7 | 53*
CCC(C(=O)N1CCN(c2ccc(-c3ccncc3)nn2)CC1)c1ccccc1 (configuration not stated) | 3 | x | x | x | x | x
Cc1ccc(O)c(C2=NNC(c3ccc(Cl)cc3)C2)c1 (configuration not stated) | -4 | -1 | 4 | i | -46 | u
COc1ccc(-c2cc(=Nc3ccc(C)cc3)c3ccccc3o2)cc1 | 10 | -7 | 7 | -3 | 10 | 3
O=S1(=O)N=C(NN=Cc2ccccn2)c2ccccc21 | 82* | x | x | x | x | x
COc1ccccc1NC(=O)NCCNc1cc(N2CCCC2)cnn1 | -3 | x | x | x | x | x
CC(=O)Nc1cccc(NC(=O)c2cccc(-c3ccc(O)cc3)c2)c1 | -1 | -7 | 5 | 0 | -65 | 0
CCOc1ccccc1NC(=O)Cn1cnc2c(cnn2-c2ccc(F)cc2)c1=O | -4 | x | x | x | x | x
O=C(O)CCN(CCC(=O)O)c1ccccc1 | -14 | -3 | 2 | 5 | -23 | -1
COc1ccc(Cl)cc1NC(=O)CSc1ccc(-c2ccccn2)nn1 | 37 | x | x | x | x | x
Cc1c(C(=O)N(Cc2ccc(Cl)cc2)C2CCS(=O)(=O)C2)oc2ccccc12 (configuration not stated) | 7 | -9 | 3 | -1 | -5 | 2
Cc1ccc(N=Nc2ccc(O)cc2)c(Br)c1 | 45 | 3 | 4 | i | -38 | 201*
Cc1cc(C)cc(NC(=S)NCc2ccc3c(c2)cc(C)n3C)c1 | 60 | x | x | x | x | x
O=[N+]([O-])c1ccc(N2CCCCC2)cc1O | 74* | x | x | x | x | x
Cc1ccc(Nc2nc(NCCCO)nc3n[nH]nc23)cc1 | -10 | x | x | x | x | x
COc1cc2nc(N(CCCN(C)C)C(=O)c3ccc(C(=O)c4ccccc4)cc3)sc2cc1OC | 37*! | -7 | x | -2 | -5 | 0
CCC(C)Cn1c(CCO)nc2ccccc21 (configuration not stated) | 0 | x | x | x | x | x
CN1C2CCC1/C(=C\c1ccc(F)cc1)C(=O)/C2=C/c1ccc(F)cc1 | -3 | 7 | 4 | i | -21 | 3
Cc1ccc(-c2csc(N)n2)o1 | 17 | x | x | x | x | x
CC(C)(C)c1cc(NCCCn2ccnc2)n2ncc(-c3ccc(Cl)cc3)c2n1 | -35 | 2 | -3 | -1 | -64 | 70*
Cc1cc(C(=O)Nc2nnc(Cc3cccs3)o2)n(C)n1 | 20 | x | x | x | x | x
Nc1nonc1C(=O)NCCN=Cc1cc(Cc2ccccc2)cc(Br)c1O | -13 | x | 1 | i | -21 | 702*
Cc1ccc(CSc2nc3c(c(N(C)C)n2)CCCC3)cc1 | -61 | 5 | -5 | i | -20 | 1
O=C(CCc1ccc(-c2ccccc2)o1)Nc1ccccc1[N+](=O)[O-] | 84* | x | x | x | x | x
SMILES | SSB-PriA inh | PrPC surface inh | 3CLpro inhibitor | Vc quorum ag | PrP UTR inh | PfHsp40 yeast
O=[N+]([O-])c1ccc2c(c1N1CCCCC1)=NC1(CCCCC1)[N+]=2[O-] | 5 | -39 | 3 | -1 | -18 | -1
CCC1(CC)NC(=O)N(CC(=O)OCC(=O)NC(=O)c2ccc(Cl)cc2)C1=O | -8 | 7 | -3 | 0 | 1 | 0
Oc1ccccc1-c1cc(C(F)(F)F)[nH]n1 | x | x | 8 | x | x | x
COc1ccccc1/C=C/CN1CCC(n2nccc2NC(=O)CCc2ccccc2)CC1 | 102* | -1 | -3 | 0 | -18 | -2
Cc1ccc([N+](=O)[O-])cc1S(=O)(=O)Nc1ccc(-c2cn3c(n2)SCC3)cc1 | 39* | x | x | x | x | x
CCC(C)Nc1nc2c(c(=O)n(C)c(=O)n2C)n1Cc1ccc(Cl)cc1 (configuration not stated) | 104* | 15 | x | 0 | -8 | 2
Oc1ccccc1O | 1 | -4 | x | i | -23 | -1
COc1cc(C(=O)NS(=O)(=O)c2ccc(N)cc2)cc(OC)c1OC | 10 | x | x | x | x | x
C=CCN(CC=C)S(=O)(=O)c1ccc(NC(=S)NC(=O)c2ccco2)cc1 | -4 | 7 | 2 | -1 | -17 | 55*
CCN(CC)c1ccc(Nc2nc(-c3cccnc3)cs2)cc1 | 41* | 0 | -1 | 2 | -89 | 1
COc1ccc(CC(=O)NC2CCCC(OC(=O)Nc3ccc(F)cc3)C2)cc1OC (configuration not stated) | -15 | x | x | x | x | x
CCN(Cc1ccccc1)c1ccc(C=NN2CCOCC2)cc1 | 47* | x | x | x | x | x
O=S(=O)(c1ccc(Cl)cc1)N1CCN(Cc2ccc(O)c3ncccc23)CC1 | 15 | 2 | 0 | -1 | 23 | 102*
O=C(N/N=C/c1c(O)n(Cc2ccc(F)cc2)c(=O)[nH]c1=O)c1ccccc1O | x | -3 | -1 | 0 | -29 | 55*
O=C(CSc1ccc2ccccc2n1)Nc1cccc(Cl)c1 | -19 | x | x | x | x | x
Cc1ccc2nc(N(CCCn3ccnc3)C(=O)C3COc4ccccc4O3)sc2c1 (configuration not stated) | 35* | x | x | x | x | x
Cc1ccc(Nc2ccc(NC(=O)Cc3ccccc3)cc2)nn1 | -2 | x | x | x | x | x
NCCOc1ccc(-c2ccccn2)nn1 | 154* | x | x | x | x | x
COc1cccc(CN(C)CC(=O)Nc2cc(S(=O)(=O)N3CCCC3)ccc2Cl)c1OC | 42* | 0 | x | i | -16 | 1
CC(=O)Nc1ccc2nc(NC(=O)c3cccs3)sc2c1 | -5 | 5 | -4 | 0 | -64 | 1
O/N=C(\c1ccc(Cl)cc1Cl)c1ncc(C(F)(F)F)cc1Cl | x | 8 | 2 | 0 | -14 | 380*
O=C(O)c1ccc2c(n1)CCCN2 | 2 | x | x | x | x | x
Brc1cc2cccnc2c2ncccc12 | 151* | x | x | x | x | x
Cc1ccc(N2C(=O)C3Sc4[nH]c(=O)sc4C(c4ccccc4)C3C2=O)cc1 (configuration not stated) | 11 | 9 | 1 | + | -21 | 1
COc1ccc(N2CCn3c2nnc(C(=O)NC[C@H]2CCCO2)c3=O)cc1 | -5 | x | x | x | x | x
O=C(NCCCn1ccnc1)Nc1ccc(Cl)c(Cl)c1 | 76* | 3 | -1 | x | -35 | 46*
COc1ccnc(Oc2ccccc2)c1C(=O)NC=NOCc1ccccc1F | -3 | x | x | x | x | x
Cc1cn([C@H]2C[C@H](N=[N+]=[N-])[C@@H](CO)O2)c(=O)[nH]c1=O | 1 | 2 | -3 | 35* | -15 | -1
O=C(NC(=S)Nc1ccccc1N1CCCC1)c1ccc([N+](=O)[O-])cc1 | 70* | -12 | 0 | -1 | -4 | 2
